Results from the supplement of paper PMC6555819.

Legend:
Experiment in all cases: PBM binding z-score (relative to random genomic background probes); higher = stronger binding; sequences stand for … in GC…GCGATTGACAGCGTAGAATGAAGG
[1] = tested on: FXR:RXRa (NR concentration 270 nM, RXRa partner concentration 90 nM)
Method in brief: (§1)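 Binding z-scores take random background probes as their reference. They come from custom Agilent 4×180K protein-binding microarrays incubated 1 h with ligand-free nuclear receptor dimers, with antibodies against each partner (one per run) detecting binding. Scanned fluorescence was regression-normalized.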

[2] = tested on: LXRa:RXRa (NR concentration 270 nM, RXRa partner concentration 90 nM)
Method in brief: as §1

[3] = tested on: LXRa homodimer (NR concentration 270 nM)
Method in brief: as §1

[4] = tested on: LXRb:RXRa (NR concentration 270 nM, RXRa partner concentration 90 nM)
Method in brief: as §1

[5] = tested on: LXRb homodimer (NR concentration 270 nM)
Method in brief: as §1

[6] = tested on: PPARa:RXRa (NR concentration 270 nM, RXRa partner concentration 90 nM)
Method in brief: as §1

[7] = tested on: PPARg:RXRa (NR concentration 180 nM, RXRa partner concentration 90 nM)
Method in brief: as §1

[8] = tested on: PPARg:RXRa 270nM:90nM, anti-RXR (NR concentration 270 nM, RXRa partner concentration 90 nM)
Method in brief: as §1

[9] = tested on: PPARg:RXRa 30nM:10nM, anti-RXR (NR concentration 30 nM, RXRa partner concentration 10 nM)
Method in brief: as §1

[10] = tested on: PPARg:RXRa 90nM:30nM, anti-RXR (NR concentration 90 nM, RXRa partner concentration 30 nM)
Method in brief: as §1

[11] = tested on: PPARg:RXRa DBDmut IVT, anti-RXR (DBD mutation: RXRa K156A/R161A, NR concentration 270 nM, RXRa partner concentration 90 nM)
Method in brief: as §1

[12] = tested on: PPARg:RXRa IVT, anti-PPARg (NR concentration 270 nM, RXRa partner concentration 90 nM)
Method in brief: as §1

[13] = tested on: PPARg DBDmut:RXRa IVT, anti-PPARg (DBD mutation: PPARg1 K132A/R137A, NR concentration 270 nM, RXRa partner concentration 90 nM)
Method in brief: as §1

[14] = tested on: PPARg DBDmut IVT, anti-PPARg (DBD mutation: PPARg1 K132A/R137A, NR concentration 270 nM)
Method in brief: as §1

[15] = tested on: PPARg homodimer (NR concentration 180 nM)
Method in brief: as §1

[16] = tested on: PXR:RXRa (NR concentration 270 nM, RXRa partner concentration 90 nM)
Method in brief: as §1

[17] = tested on: PXR homodimer (NR concentration 270 nM)
Method in brief: as §1

[18] = tested on: RARa:RXR (NR concentration 270 nM, RXRa partner concentration 90 nM)
Method in brief: as §1

[19] = tested on: RARa homodimer (NR concentration 270 nM)
Method in brief: as §1

[20] = tested on: RARb:RXRa (NR concentration 270 nM, RXRa partner concentration 90 nM)
Method in brief: as §1

Sequence	PBM binding z-score [1]	PBM binding z-score [2]	PBM binding z-score [3]	PBM binding z-score [4]	PBM binding z-score [5]	PBM binding z-score [6]	PBM binding z-score [7]	PBM binding z-score [8]	PBM binding z-score [9]	PBM binding z-score [10]	PBM binding z-score [11]	PBM binding z-score [12]	PBM binding z-score [13]	PBM binding z-score [14]	PBM binding z-score [15]	PBM binding z-score [16]	PBM binding z-score [17]	PBM binding z-score [18]	PBM binding z-score [19]	PBM binding z-score [20]
AATACAGGGTCACTAGGACAGAGTAGGTACGAAT	6.09	5.02	1.08	3.97	1.27	5.77	8.06	6.39	3.02	5.18	3.86	5.7	2.64	3.05	2.54	3.17	0.566	4.21	1.62	4.27
TATACAGGGTCAAAGGCCAGAGAACGAATGTCGA	6.59	6.22	2.13	4.88	2.25	6.02	8.23	7.5	5.41	7.34	2.4	4.67	1.74	1.99	2.58	4.27	0.698	6.02	1.1	4.27
CCTAGGAGGACAACAGGAGGTCAGAGCTGCCAGA	1.35	2.17	2.05	1.53	-0.406	2.1	0.818	0.597	-0.229	0.192	0.869	0.949	-0.763	-0.811	1.47	2.11	0.811	2.48	0.684	2.79
CGTCCAAGGTAAGCAGGTCAGTGAAAGCGACGTG	0.187	-0.0922	-0.204	0.018	-1.12	1.25	0.208	0.427	-0.743	-0.154	1.7	1.91	-0.624	-0.894	0.421	0.192	-0.446	0.529	-0.36	1.89
AGAATGAGGTTATTAAGCTCAGGGAATTGCGGTC	1.57	1.14	-0.316	0.747	-0.299	2.6	0.995	1.26	-0.0679	0.636	2.58	1.95	0.589	0.126	-0.0657	0.757	-0.286	0.948	-0.655	1.09
CTAACTAGGTCATTGACAGGACAGTGAATAGTAA	4.3	3.33	0.788	2.12	0.469	5.03	8.17	6.99	4.79	6.51	8.21	8.94	4	4.56	0.99	1.52	0.32	2.14	0.687	3.66
TGGATGAGGTTAAAGATCAGGGAACGTGGCGTCG	3.69	2.74	0.085	2.45	1.54	4.13	3.75	4.84	3.49	4.98	0.289	1.92	1.51	0.255	1.99	2.71	1.07	3.96	0.62	2.37
ACTAGTTGGACAGCTGAGGTCACACACAATTCGG	3.1	2.78	1.59	3.3	0.683	3.53	1.65	1.76	0.342	1.41	0.874	1.88	0.609	0.717	1.73	4.67	1.34	4.57	1.08	3.33
CGTCAAAGTTCAAGGTGACGTAACAGAAAGCAGC	6.62	5.96	2.8	3.49	0.846	4.92	4.71	5.65	2.12	4.45	0.983	2.9	0.379	0.562	2.88	4.44	2.3	3.88	1.52	5.21
GTACCAAGGTGCATAGGTCGTTGATGAGTAGGCG	0.192	0.486	0.209	-0.189	-0.908	1.3	1.21	1.88	0.013	1.15	-0.499	0.0785	-0.485	-0.265	0.243	0.269	-0.124	1.1	-0.294	0.748
GCTCGGAGGACAAGGTCAGAGCCTTGTCCGTAGA	2.67	2.08	-0.456	1.59	-0.419	2.91	0.887	2.22	-0.306	1.23	-0.797	1.42	-1	-0.556	0.956	1.46	-0.573	1.8	-0.489	3.49
CAAACTAGGTCAAGAGGCCAAAGTCCGCTTCCCG	3.54	2.84	0.509	1.81	-0.0945	4.7	7.87	6.59	4.48	6.47	8.03	8.06	1.13	0.602	1.8	1.56	0.34	2.68	0.79	3.93
AGTCAATGTTCATCTAGGTAACGTAAGATATGCT	-0.0895	-0.35	-0.229	-0.0742	-0.311	0.296	0.881	-0.0872	-0.0799	-0.00272	0.56	1.85	1.15	0.949	-0.656	-0.196	0.00127	-0.13	0.181	0.152
TGAATGAGGTTAAAGAGCAGGGAACGTGGCGTCG	2.98	2.56	-0.586	1.45	0.129	4.23	4.98	6.01	4.52	5.96	2.26	3.24	-0.099	-0.275	0.719	1.53	-0.274	2.52	0.12	1.94
